This is one part of a sample in which hits are shown more often than they occur.
Pf apPOL inh – Pf-apPOL inhibitors, biochemical, fluorescence; Plasmodium falciparum apicoplast DNA polymerase (apPOL); Recombinant Pf-apPOL, molecular beacon fluorescence, 1.5 h; inhibition, % at 10 µM; actives 0.25% (n = 210,000); AID 1794808, 2022
mHTT CaM bind – mutant huntingtin-calmodulin interaction inhibitors – biochemical, AlphaScreen, primary screen; AlphaScreen His-mHTT/GST-CaM binding, luminescence; actives 3.6% (n = 190,000); inhibition, % at 15 µM; P42858;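 further: 0% = both proteins with DMSO and 100% = one protein alone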
Active calls of the source: *; i = inactive; · = not tested or not shown; + = active, no number. No stated cut-off is given here; in the data, active means inhibition above about 50%; inactive means the rest.

SMILES	Pf apPOL inh	mHTT CaM bind
Cc1nn(C(=O)c2ccncc2)c(C)c1Sc1ccc(Cl)cc1	-1.0	41.0
Cc1ccc2c(c1)NC1(CCN(C(=O)CSCc3ccc(F)cc3)CC1)c1cccn1-2	-7.2	100.0*
COc1ccc(NC(=O)N2CCc3c(c(COCc4ccc(Cl)cc4)nn3C)C2)cc1	-1.5	57.9*
CCOc1ccc(S(=O)(=O)N=C(Nc2ccccn2)c2ccccc2)cc1	2.0	4.0
O=C(CSc1nnc(NC(=O)c2cccs2)s1)NCc1ccccc1Cl	-2.6	-4.0
CCCCC[C@H](C)N1C[C@@H](COCc2ccccc2)Oc2cc(N3CC[C@@H](O)C3)ccc2S1(=O)=O	-6.6	74.0*
Cn1c(SCC(=O)c2ccc(Br)cc2)nc2ccccc2c1=O	2.2	-8.4
O=C(CN(C1CCCCC1)S(=O)(=O)c1ccc(Cl)cc1)NCC1CCCO1 (centres undefined)	-21.1	4.6
O=C(NCc1ccccc1F)C1Cc2ccccc2N2CCN(c3cnccn3)CC12 (centres undefined)	47.6	84.0*
Cn1cc2c3c(cccc31)CN(C(=O)c1ccc(Cl)cc1)CC2	-3.5	54.3*
Cc1cc(C)nc(-n2nc(C)c3c2NC(=O)CC3c2ccc3ccccc3c2)n1 (centres undefined)	-0.8	70.2*
Fc1cccc(CN2CCc3nc(Nc4ccc5c(c4)OCO5)ncc3C2)c1	-4.9	18.2
CC(=O)Nc1cccc(NC(=O)c2sc3nc(-c4ccccc4)cn3c2C)c1	-2.3	12.0
O=C1CC(NC(=O)COc2ccc(F)cc2)CN1 (centres undefined)	-0.7	-9.9
CC(C)C1C(=O)N(Cc2cn(CC3CCCCC3)nn2)CCS(=O)(=O)N1Cc1ccc(-c2ccncc2)cc1 (centres undefined)	-2.2	54.0*
O=C(Nc1c2c(nn1-c1cccc(Cl)c1)CSC2)c1c(F)cccc1F	-4.8	23.0
Cc1cccc(/C(N)=N/OC(=O)COc2cc(C)c(Cl)c(C)c2)c1	-1.0	i
COc1ccc(OC)c(-c2cc(C(=O)NCc3cccnc3)no2)c1	-5.8	1.0
CCc1noc(-c2cccnc2N2CCCN(C(=O)c3ccc(OC)cc3)CC2)n1	-3.5	-0.6
NC(=NOC(=O)c1cccs1)C1(c2ccc(Cl)cc2Cl)CC1	-2.4	·
CCOC(=O)N1CCN(C(=O)CSc2ccc(-c3cccs3)nn2)CC1	-4.6	-2.3
O=c1c2c(nc3n1CCC3)sc1c(O)c(Br)ccc12	1.2	-2.0
CN(CC(=O)NCCc1ccccc1)S(=O)(=O)c1ccc2[nH]c3c(c2c1)CCCC3	-4.1	32.8
CNC(=O)C1CN(C(=O)Nc2cccc(Cl)c2C)CC12CCCC2 (centres undefined)	0.2	-7.9
COc1cc(O)c(C(CCN2CCCC(C)C2)c2ccc3c(c2)OCO3)c(OC)c1 (centres undefined)	7.0	32.9
SMILES	Pf apPOL inh	mHTT CaM bind
COc1cc(C=NNC(=O)c2cccnc2)cc(OC)c1OC	-2.4	·
Cc1ccc(NC(=O)C2CCCN(c3ncnc4c3nc3n4CCCCC3)C2)cc1 (centres undefined)	1.4	0.7
CSCCC(NC(=O)/C(=C\c1ccco1)NC(=O)c1ccccc1Br)C(=O)O (centres undefined)	-5.9	3.0
O=C1NCCCn2cc(S(=O)(=O)Nc3ccc(F)c(F)c3)cc21	-4.1	-1.8
O=C1OC(c2ccc(Cl)cc2)=N/C1=C\c1ccco1	-4.7	-4.0
O=C(CSCc1ccccc1F)N1CCc2ccccc21	40.5	-16.0
CCOc1cccc(/C=C2\C(=O)Nc3ccc(Br)cc32)c1O	-11.8	58.0*
Cn1ccc2c(N3CCCCC3)cc3c(c21)C1CCC3C1 (centres undefined)	-5.2	77.6*
N#CC1=C2N=C(N)c3c(sc4c3CCCCC4)N2C2=C(C(=O)CCC2)C1c1cccnc1 (centres undefined)	-5.6	61.0*
Cc1ccc(C2=NN3C(C2)c2ccccc2OC32CCCCC2)o1 (centres undefined)	-5.9	53.0*
CCOc1ccccc1C(=O)N1CCC(COc2ccccc2C(=O)N2CCCC2)CC1	-1.0	-2.2
CC(=O)Nc1ccc(N2C(=O)CC(N3CCCC4CCCCC43)C2=O)cc1 (centres undefined)	-2.8	0.5
O=S(=O)(NCCc1ccccc1)c1ccc2[nH]c3c(c2c1)CCCC3	-0.7	94.9*
CCOc1ccc(N2COc3ccc(F)cc3C2)cc1	1.7	59.0*
Cc1sc(N)c(C#N)c1CCC#N	·	3.1
Nc1c(Oc2ccccc2)c(Oc2ccccc2)c(N)c2c1C(=O)c1ccccc1C2=O	-2.7	97.0*
CCC(=O)NC(=O)NC(c1ccccc1)c1ccccc1	0.1	-4.9
O=C1OC(c2cc([N+](=O)[O-])ccc2Cl)=N/C1=C\c1ccccc1C(F)(F)F	2.6	-6.0
Cc1c(Cl)cccc1Nc1nc(-c2ccccn2)cs1	0.6	100.0*
CC(C)CSc1nsc2nc(=O)c(C=C3C=CC(=O)C(O)=C3)c(N)n12	-8.6	47.0
CN(CC(=O)Nc1ccc(Cl)cc1)S(=O)(=O)c1ccc2[nH]c3c(c2c1)CCCC3	0.9	65.8*
CCN(CC)c1nc(C)nc2sc(C(=O)Nc3cc(OC)ccc3OC)c(C)c12	-2.6	-4.0
COc1cc(C=C2C(=O)c3ccccc3C2=O)ccc1OCc1ccc(C(=O)O)cc1	3.4	6.0
CCCCC(=O)NC(c1ccc([N+](=O)[O-])cc1)c1ccc2cccnc2c1O (centres undefined)	3.0	100.0*
O=C(c1noc2c1CCCCC2)N1CCN(c2ccccc2F)CC1	-1.6	-13.1
SMILES	Pf apPOL inh	mHTT CaM bind
Cc1cc(O)c(NC(=O)COc2ccc(Cl)cc2C)cc1C	0.2	-5.8
CCN(CC)CCCOc1cccc(C)c1	5.2	-7.3
O=C(Cc1ccc(F)cc1)N1CCc2[nH]cnc2C1c1ccncc1 (centres undefined)	-0.5	8.1
Cc1ccc(C(=O)Nc2ccc(F)cc2F)c(Cl)c1	6.3	-7.1
CCOC(CNC(=O)c1ccc2c(c1)ncn2-c1ccc(F)cc1F)OCC	-35.5	-3.0
O=C1CN(C(=O)C2CC2)C(c2ccccc2)c2cc(Br)ccc2N1 (centres undefined)	-3.9	10.0
Cc1ccc2c(c1)N(c1cccc(C)c1C)C=C(C#N)S2(=O)=O	-1.8	-8.5
O=S(=O)(Nc1cc(Cl)cc(Cl)c1)c1ccc2c(c1)OCCO2	3.4	-17.1
O=c1oc2cc3occ(-c4ccc5c(c4)OCO5)c3cc2c2ccccc12	6.1	18.0
O=C(NCc1ccc(N2CCOCC2)cc1)c1cc2cn(C3CC3)cc2s1	7.8	20.8
COc1ccc(C(=O)N2CCC(CCOc3ccccc3)CC2)c(C)c1	-7.0	59.8*
CN(C)c1ccc(/C=N/NC(=S)N/N=C/c2ccc(N(C)C)cc2)cc1	·	+
Cc1cccc(NC(=O)C2CC(=O)N(CCc3c[nH]c4ccc(Cl)cc34)C2)c1C (centres undefined)	6.8	71.0*
Cn1nnc2c(SCc3ccccn3)ncnc21	-7.2	-6.4
Fc1ccc(F)c(CN2CCCCC2c2nc(-c3cnccn3)no2)c1 (centres undefined)	5.7	-15.3
COCCCNC(=O)C1CCN(Cc2cc3ccccc3n2Cc2ccc(F)cc2)CC1	3.2	52.6*

Screening results as filed in PubChem.
